# Results reported in PubChem BioAssay (NCI).
# This is part of a sample that, as a whole, favours compounds with a hit. Of some 83,000 tested, about 20% had one in any assay.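 Cells were grown in 96-well plates and exposed to the test compound at a single concentration for 48 hours; results are reported as percent growth, with values below 10 considered active.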 Unmarked numbers belong to inactive results. Calls of active or inactive are those of the source.
# Columns and labels:
# Test in all cases: NCI-60 one-dose screen, 48 h (100 = growth as untreated, 0 = no growth, -100 = all killed)
# Conditions in all cases: 10 µM unless noted
# SR leukemia = test system: SR leukemia
# RPMI-8226 leukemia = test system: RPMI-8226 leukemia
# OVCAR-8 ovarian = test system: OVCAR-8 ovarian
# OVCAR-5 ovarian = test system: OVCAR-5 ovarian
# OVCAR-4 ovarian = test system: OVCAR-4 ovarian
# SK-OV-3 ovarian = test system: SK-OV-3 ovarian
# IGROV1 ovarian = test system: IGROV1 ovarian
# OVCAR-3 ovarian = test system: OVCAR-3 ovarian
# HS 578T breast = test system: HS 578T breast
# NCI/ADR-RES ovarian = test system: NCI/ADR-RES ovarian
# T-47D breast = test system: T-47D breast
# BT-549 breast = test system: BT-549 breast
# MDA-MB-435 melanoma = test system: MDA-MB-435 melanoma
# SW-620 colon = test system: SW-620 colon
# MCF7 breast = test system: MCF7 breast
# HCT-116 colon = test system: HCT-116 colon
# HCC-2998 colon = test system: HCC-2998 colon
# KM12 colon = test system: KM12 colon
Structure (SMILES),growth (SR leukemia),growth (RPMI-8226 leukemia),growth (OVCAR-8 ovarian),growth (OVCAR-5 ovarian),growth (OVCAR-4 ovarian),growth (SK-OV-3 ovarian),growth (IGROV1 ovarian),growth (OVCAR-3 ovarian),growth (HS 578T breast),growth (NCI/ADR-RES ovarian),growth (T-47D breast),growth (BT-549 breast),growth (MDA-MB-435 melanoma),growth (SW-620 colon),growth (MCF7 breast),growth (HCT-116 colon),growth (HCC-2998 colon),growth (KM12 colon)
CCOP(C)(=O)/C(Cc1ccc(OC)c(OC)c1)=N\O (stereo unspecified),105%,99.3%,114%,96.6%,107%,115%,104%,111%,94.9%,95.7%,115%,115%,104%,99.2%,104%,103%,98.5%,101%
CCNCc1ccccc1,97.5%,119%,100%,98.5%,114%,97.5%,106%,102%,102%,102%,98.3%,124%,110%,108%,98.7%,97.6%,99.8%,99.8%
Nc1c(Cl)cc2c(c1Br)C(=O)c1ccccc1C2=O,78.4%,98.3%,89.3%,98.5%,106%,84%,71.6%,117%,98%,92.4%,76%,114%,105%,99.6%,99.8%,96.7%,101%,106%
COC(=O)C(Cc1cn(C(C)=O)c2ccccc12)P(=O)(OC)OC (stereo unspecified),94.6%,101%,106%,103%,87%,113%,113%,106%,94.2%,95.3%,105%,105%,99.5%,99.5%,101%,96.4%,103%,99.2%
O=C(O)c1ccc2c3ccc(C(=O)O)c4c(C(=O)O)ccc(c5ccc(C(=O)O)c1c25)c43,104%,135%,98%,84.2%,103%,107%,42.4%,101%,107%,114%,97.2%,64.8%,101%,97.5%,93.3%,90.1%,76.9%,100%
CCCCNC(=O)c1ccccc1C,85.3%,99.7%,107%,94.4%,104%,97.3%,96.2%,105%,104%,99.3%,96.9%,94.1%,97.9%,104%,89.8%,90.2%,88.3%,101%
O=C1Cc2ccccc2C(=O)N1,30.4%,48.9%,56.2%,96.1%,63.4%,98.9%,76.8%,76.3%,103%,91.8%,71.1%,101%,99.4%,56.6%,56.8%,6.29% (active),103%,102%
